For 40 compounds, growth inhibition results are on record in PubChem BioAssay (NCI).

Compounds without any hit were thinned out: in the full panel of roughly 79,000, 15% have a hit. Values without a mark were called inactive. Active and inactive are the calls of the source. Rule as the data show it: active = growth inhibition above about 70%; inactive = the rest.

The test in a line: NCI Yeast Anticancer Drug Screen. Data for the cln2 rad14 strain (AID 165).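 Also: 0% = growth equal to vehicle treated cultures.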 The note with it: S. cerevisiae cln2 rad14 strain, at 50.0 µM, stronger effect = higher value. The essentials:
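Yeast carrying cln2 and rad14 alterations (cell cycle control and DNA damage repair) were exposed to compounds. Growth inhibition was measured against vehicle-treated controls.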
Turning to `Cc1nc(C(N)=S)sc1C(=O)CC(=O)C(=O)Nc1c(C(C)C)cccc1C(C)C`, the growth inhibition was -24.9%. Regarding `NC(CCNCCc1ccccc1)CNCCc1ccccc1` (stereo not given), the growth inhibition was -2.85%. As to `O=C(COc1ccc(Cl)c(Cl)c1)Nc1ccc(C(=O)CCl)cc1`, the growth inhibition is -3.35%. On to `CCOC(=O)c1ccc(N[C@@H]2c3cc4c(cc3C(c3cc(OC)c(O)c(OC)c3)[C@H]3C(=O)OCC32)OCO4)cc1` (stereo not given in full), for which the growth inhibition was 87.5% (active). With `CC(Cc1nc2ccccc2[nH]1)Cc1nc2ccccc2[nH]1`, the growth inhibition was 21.4%. The same measure for `CC1(c2ccc(C(O)c3ccccc3)s2)OCCO1` (stereo not given): 12.9%; for `O=C1c2ccccc2-c2ccc(N3C(=O)C=CC3=O)cc21`: 56.2%; for `O=NNc1nc2ncccc2cc1-c1ccccc1Cl`: 9.75%.

For `Cc1c(Cl)cccc1NC(=O)C(=O)C1C(=O)CC(C)(C)CC1=O`, the growth inhibition was 7.85%.

As to `Cc1cccc(/C=N/Nc2ccc([N+](=O)[O-])cc2[N+](=O)[O-])c1C`, the growth inhibition was -11.2%. On to `O=C(O)C1Cc2nc[nH]c2CN1CO` (stereo not given), for which the growth inhibition was 3.95%. Take `CN(C)CCNc1ccc(NCCN(C)C)c2c1C(=O)c1ncsc1C2=O`: the growth inhibition is 8.35%.

As to `C=CCOC(=O)c1ccco1`, the growth inhibition is -1.4%. The value for `CC1(C)CC(C)(OC(=O)c2ccccc2)N=N1` (stereo not given) was -16.4%; that for `COC(=O)CCCc1ccc2c(c1)CC1(C2)Cc2cc3c(cc2C1)CCCC3` was -15.5%. Consider `CCOC(=O)NC(=O)c1cn(CC(=O)NCC(=O)NCC(=O)NCCCN2CCN(CCCNC(=O)CNC(=O)CNC(=O)Cn3cc(C(=O)NC(=O)OCC)c(=O)[nH]c3=O)CC2)c(=O)[nH]c1=O`, for which the growth inhibition was -23.2%. Regarding `CC(=O)NC1C(OCC(=O)NCCNc2ccc([N+](=O)[O-])c3[nH]c4ccccc4c(=O)c23)C(O)C(CO)OC1(C)OCc1ccccc1` (stereo not given), the growth inhibition is 8.65%. The same measure for `O=C(CCCl)OC1CCCC1`: -30.4%; for `CN(/N=C\c1ccc2ccccc2c1)C1=NCCN1`: -63%. As for `C(=C\c1cc(-c2cc(/C=C/c3ccccc3)[nH]n2)n[nH]1)/c1ccccc1`, the growth inhibition is 13.2%.

On to `CCOC(=O)CCC(C(=O)c1cccnc1)c1ccccn1` (stereo not given), for which the growth inhibition is -52.9%. For `COc1c(CO)cc(C)cc1CO`, the growth inhibition was 3.05%.

For the compound `Cc1ccc(OCCNCCO)cc1`, the growth inhibition was 10.4%. The same measure for `CCCCCCCCCCCCCCCCCC(CCCCCCCC)CCCCCCCC`: 3.3%; for `CCCCCCn1cnc2c(=S)nc[nH]c21`: 7.45%; for `O=S(O)CCCCSSCC(O)CO` (stereo not given): 63.5%.

As for `O=C1OC(c2cccc(Cl)c2)=N/C1=C\c1cc(Br)ccc1O`, the growth inhibition is 5.2%. On to `CC(CC#N)NC(=O)C1CCC(N)=N1` (stereo not given), for which the growth inhibition was 1.4%. As for `CCCCCCCCCCCCCCCCS`, the growth inhibition was -6.6%. For `CCOC(=O)CC1(c2ccccc2)OC(=O)c2ccccc21` (stereo not given), the growth inhibition was 4.75%. On to `NC(N)=NC(N)=Nc1ccccc1Br`, for which the growth inhibition is -26.1%. For `CN(C)c1nc(-c2ccccc2)c(Cc2ccccc2)c(=O)o1`, the growth inhibition was -4.25%. Consider `c1cc2c3c(c1)ccc1ccc4cccc(c4c13)O2`, for which the growth inhibition is -0.7%. Turning to `CC(C)CCC[C@@H](C)[C@H]1CC[C@H]2[C@@H]3CC[C@H]4C[C@H](N[C@@H]5CC[C@@]6(C)[C@@H](CC[C@@H]7[C@@H]6CC[C@]6(C)[C@@H]([C@H](C)CCCC(C)C)CC[C@@H]76)C5)CC[C@]4(C)[C@H]3CC[C@]12C`, the growth inhibition was -2.8%. The value for `O=C(N/N=C/c1cc(Br)cc(Br)c1O)c1ccccc1` was 3.85%; that for `O=[N+]([O-])c1ccc(N=C/C=C/Nc2ccc([N+](=O)[O-])cc2)cc1` was -8.6%; that for `CC(C)(/C=N\O)NO` was 13.6%.

As to `CC(=O)OC1CCC2(C)C(CCC3(C)C2CCC2C4C5OC(=O)C4(CCC5(C)C)CCC23C)C1(C)C` (stereo not given), the growth inhibition was -5.2%. Take `O=C1NC(=O)c2c1c1cnn(-c3ccccc3)c1n1cccc21`: the growth inhibition is -67%. For `O=C1c2ccccc2-c2ccc(-n3c(=O)c4ccccc4c4ccccc4c3=O)cc21`, the growth inhibition was 16.1%.
